# Laboratory results taken from PubChem BioAssay (Tox21).
# Inconclusive results are not listed. Values without a mark were called inactive. The call rests on the fitted dose curve; in most records, active means well fitted activation curve with a large enough effect in the repeat runs; inconclusive means weak or mixed curves; inactive means flat fitted curve, though single readings scatter.
# Test: A CellTox Green Cytotoxicity Assay to monitor cytotoxicity in HepG2 cells - 32 hour (AID 1224883); further: nearly all actives have a fitted effect of over 50% in size
# Conditions: CellTox Green fluorescence; series mostly up to 76.8 µM; cytotoxicity increase: at the top concentration
# Method in brief: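 Continuous culture of HepG2 cells with a membrane-impermeant DNA dye; rising fluorescence marks dead cells. Compound exposure lasted up to 40 h at 37 C, with reads every 8 h from 0 h.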
# On the % scale 0 is the no-effect control and ±100 the full control effect.
row,Structure (SMILES),cytotoxicity increase
1,C[N+](C)(C)CC(O)CCl (stereo unspecified),-17.8%
2,CCNC(=O)/C=C/c1cccc(Br)c1,2.2% [at 35.3 µM]
3,BrC/C=C/CBr,-16.5% [at 15.8 µM]
4,O=C(O)c1c(Cl)ccc(Cl)c1Cl,0.549%
5,CCCCCCCCCCCCCCCCI,-12.6% [at 15.8 µM]
6,COc1ccc(OC)c(NC(=O)CC(C)=O)c1,-10.8%
7,CN(C)CCOCCN(C)CCO,-0.507%
8,CCCCC/C=C/CC(=O)OC,-3.7%
9,CCCCCCCCCCCCOC(C)=O,0.407%
10,COc1cc2c3cc1Oc1cc(ccc1O)C[C@@H]1c4c(cc(OC)c(O)c4Oc4ccc(cc4)C[C@@H]3N(C)CC2)CC[N+]1(C)C,-24.7% [at 35.3 µM]
11,O=C(O)CCNC(=O)c1ccccc1,-7.17% [at 35.3 µM]
12,C=C[Si](C)(C)O[Si](C)(C)C=C,-16.6%
13,Nc1cc(C(=O)O)ccc1Cl,0.948%
14,NC(=O)C1(N2CCCCC2)CCN(CCCC(=O)c2ccc(F)cc2)CC1,-4.32% [at 35.3 µM]
15,N#CCCOCCOCCC#N,-4.51%
16,C[C@H](CCC(=O)NCC(=O)O)[C@H]1CC[C@H]2[C@@H]3[C@H](O)C[C@@H]4C[C@H](O)CC[C@]4(C)[C@H]3C[C@H](O)[C@]12C,-10.7%
17,CCS(=O)(=O)CCn1c([N+](=O)[O-])cnc1C,1.89% [at 35.3 µM]
18,CC(C)(c1ccc(Oc2ccc3c(c2)C(=O)OC3=O)cc1)c1ccc(Oc2ccc3c(c2)C(=O)OC3=O)cc1,-4.16%
19,C=CCOc1c(Br)cc(Br)cc1Br,16.7%

row,Structure (SMILES),cytotoxicity increase
1,O=C(O)/C=C/c1ccccc1,-0.352%
2,CC1=NN(c2ccc(S(=O)(=O)O)cc2)C(=O)C1N=Nc1ccccc1 (stereo unspecified),17.1%
3,CCCCC(CC)C(=O)OC(C)C (stereo unspecified),-10.2%
4,SCCSCCS,-7.75%
5,Cc1cccc(C(=O)O)c1[N+](=O)[O-],-0.658%
6,Cc1ccccc1N1CCN(CCc2nnc3n2CCCC3)CC1,-2.71% [at 35.3 µM]
7,OC(CCN1CCCCC1)(c1ccccc1)c1ccccc1,-0.328% [at 35.3 µM]
8,CN(C)CCCNCCC#N,-7.57%
9,c1ccccc1,-14%
10,O=CN1CCOCC1,-6.87%
11,CC(Cl)COP(=O)(OCC(C)Cl)OCC(C)Cl (stereo unspecified),-5.6%
12,CCC1COC(=O)O1 (stereo unspecified),-21%
13,O=C1OC(=O)c2cc(Oc3ccc4c(c3)C(=O)OC4=O)ccc21,-7.21%
14,CCN(CCC#N)c1ccccc1,1.83%
15,CCCCCCCC/C=C\CCCCCCCC(=O)OC[C@@H](O)[C@H]1OC[C@H](O)[C@H]1O,-0.157%
16,CCC1Nc2cc(Cl)c(S(N)(=O)=O)cc2S(=O)(=O)N1 (stereo unspecified),-12.7% [at 35.3 µM]
17,CNC(=O)NC,1.06%
18,CCC(CO)CO,-14.8%
19,NC(Cc1c[nH]c2ccccc12)C(=O)O (stereo unspecified),1.52% [at 35.3 µM]

# Test: A CellTox Green Cytotoxicity Assay to monitor cytotoxicity in HEK293 cells - 8 hour (AID 1224884); further: nearly all actives have a fitted effect of over 35% in size
# Conditions: CellTox Green fluorescence; series mostly up to 76.8 µM; cytotoxicity increase: at the top concentration
# Method in brief: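 Each value comes from one timepoint of a single continuous run in which HEK293 cells with CellTox Green were exposed to compound for up to 40 h at 37 C, dye fluorescence rising with cell death.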
row,Structure (SMILES),cytotoxicity increase
1,C[N+](C)(C)CC(O)CCl (stereo unspecified),3.99%
2,CCNC(=O)/C=C/c1cccc(Br)c1,4.83% [at 35.3 µM]
3,BrC/C=C/CBr,1.66% [at 15.8 µM]
4,O=C(O)c1c(Cl)ccc(Cl)c1Cl,1.65%
5,CCCCCCCCCCCCCCCCI,-6.52% [at 15.8 µM]
6,COc1ccc(OC)c(NC(=O)CC(C)=O)c1,16.5%
7,CN(C)CCOCCN(C)CCO,-0.886%
8,CCCCC/C=C/CC(=O)OC,1.85%
9,CCCCCCCCCCCCOC(C)=O,0.814%
10,COc1cc2c3cc1Oc1cc(ccc1O)C[C@@H]1c4c(cc(OC)c(O)c4Oc4ccc(cc4)C[C@@H]3N(C)CC2)CC[N+]1(C)C,-15.6% [at 35.3 µM]
11,O=C(O)CCNC(=O)c1ccccc1,-4.33% [at 35.3 µM]
12,C=C[Si](C)(C)O[Si](C)(C)C=C,19.6%
13,Nc1cc(C(=O)O)ccc1Cl,-2.07%
14,NC(=O)C1(N2CCCCC2)CCN(CCCC(=O)c2ccc(F)cc2)CC1,-0.4% [at 35.3 µM]
15,N#CCCOCCOCCC#N,-11.5%
16,C[C@H](CCC(=O)NCC(=O)O)[C@H]1CC[C@H]2[C@@H]3[C@H](O)C[C@@H]4C[C@H](O)CC[C@]4(C)[C@H]3C[C@H](O)[C@]12C,0.438%
17,CCS(=O)(=O)CCn1c([N+](=O)[O-])cnc1C,3.09% [at 35.3 µM]
18,CC(C)(c1ccc(Oc2ccc3c(c2)C(=O)OC3=O)cc1)c1ccc(Oc2ccc3c(c2)C(=O)OC3=O)cc1,1.12%
19,C=CCOc1c(Br)cc(Br)cc1Br,-3.78%

row,Structure (SMILES),cytotoxicity increase
1,O=C(O)/C=C/c1ccccc1,-17.4%
2,CC1=NN(c2ccc(S(=O)(=O)O)cc2)C(=O)C1N=Nc1ccccc1 (stereo unspecified),13.3%
3,CCCCC(CC)C(=O)OC(C)C (stereo unspecified),-12.3%
4,SCCSCCS,-4.15%
5,Cc1cccc(C(=O)O)c1[N+](=O)[O-],6.04%
6,Cc1ccccc1N1CCN(CCc2nnc3n2CCCC3)CC1,-4.17% [at 35.3 µM]
7,OC(CCN1CCCCC1)(c1ccccc1)c1ccccc1,17.6% [at 35.3 µM]
8,CN(C)CCCNCCC#N,0.856%
9,c1ccccc1,-5.73%
10,O=CN1CCOCC1,11.6%
11,CC(Cl)COP(=O)(OCC(C)Cl)OCC(C)Cl (stereo unspecified),0.0439%
12,CCC1COC(=O)O1 (stereo unspecified),0.685%
13,O=C1OC(=O)c2cc(Oc3ccc4c(c3)C(=O)OC4=O)ccc21,0.125%
14,CCN(CCC#N)c1ccccc1,-7.63%
15,CCCCCCCC/C=C\CCCCCCCC(=O)OC[C@@H](O)[C@H]1OC[C@H](O)[C@H]1O,-10.6%
16,CCC1Nc2cc(Cl)c(S(N)(=O)=O)cc2S(=O)(=O)N1 (stereo unspecified),-0.749% [at 35.3 µM]
17,CNC(=O)NC,-11.8%
18,CCC(CO)CO,-3.92%
19,NC(Cc1c[nH]c2ccccc12)C(=O)O (stereo unspecified),-2.52% [at 35.3 µM]
